# PubChem BioAssay (NCATS)
# Records with an inconclusive call do not appear. Calls of active or inactive are those of the source. Unless noted, calls follow the shape of the dose curve; as a rule, active = well fitted curve in the direction sought with a large enough effect; inconclusive = small, poorly fitted or top-dose-only effect, or another doubt; inactive = no such curve, though single readings can be large; an effect the other way counts as inactive or inconclusive.
# Experiments:
# [1] = Primary qHTS to identify inhibitors of SARS-CoV-2 cell entry (AID 1645846; calls by dose curve; also: nearly all actives have a fitted effect of over 45% in size; also: potency is read from the fitted curve at half-maximal effect); details: SARS-CoV-2 pseudovirus cell entry assay, luminescence; activity change, negative = inhibition: at 57.1 µM (top of the series) unless noted
# How it was run: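 Entry measured by luciferase signal 48 h after adding SARS-CoV-2-S pseudotyped MLV particles to HEK293-ACE2 cells preincubated 1 h with compounds. Normalisation: bald particles and spike particles.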
# [2] = Primary qHTS for inhibitors of nuclear receptor binding SET domain protein 2 (NSD2) in an isogenic RCH-ACV NSD2 p.E1099K mutant (9B) (AID 1645876); also: nearly all actives have a fitted effect of over 70% in size; also: potency is read from the fitted curve at half-maximal effect
# [3] = target: Phospholipid hydroperoxide glutathione peroxidase GPX4 (Homo sapiens) (UniProt P36969); test: Primary qHTS Assay for Inhibitors of Recombinant Selenoprotein Glutathione Peroxidase 4 (GPX4) (AID 1845192); also: nearly all actives have a fitted effect of over 65% in size; also: potency is read from the fitted curve at half-maximal effect; as to activity change, negative = inhibition: % is scaled to controls: 0 for no effect and ±100 for the full control effect
# How it was run: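 qHTS, GR-coupled: GPX4 200 nM + cpd 30 min RT → GSH 1 mM, NADPH 0.5 mM, GR 100 nM → CHP 0.5 mM start; fluor 340/450 at t0 and t15 min; no-enzyme wells as control.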
# [4] = qHTS assay to identify inhibitors of the type 1 interferon - major histocompatibility complex class I in skeletal muscle: Counter screen cell viability and HiBit confirmation (AID 1347412); details: iHSKM muscle cells + IFN-b, HiBiT or CellTiter-Glo, 24 h; for activity change, negative = inhibition: at 45.9 µM (top of the series); also: potency is read from the fitted curve at half-maximal effect; as to activity change, negative = inhibition: % is scaled to controls: 0 for no effect and ±100 for the full control effect; as to all read-outs here: nearly all actives have a fitted effect of over 60% in size
# How it was run: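 After 24 h with human IFN-beta (4 ng/ml) and compound titrations (top 46 uM final, 1:3, 12 points), HLA-B HiBit myoblasts were lysed for either Nano-Glo HiBiT luminescence or CellTiter Glo viability on paired plates.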
# [5] = qHTS for differential inhibitors of proliferation of Plasmodium falciparum line GB4 (AID 1816); details: Potency: Plasmodium falciparum GB4 proliferation inhibition;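 also: parasite growth measured after 72 h incubation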; also: potency is read from the fitted curve at half-maximal effect;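 as to activity change, negative = inhibition: 0% = vehicle DMSO and -100% = reference inhibitor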
# [6] = qHTS for differential inhibitors of proliferation of Plasmodium falciparum line Dd2 (AID 1882); details: Potency: Plasmodium falciparum Dd2 proliferation inhibition; also: nearly all actives have a fitted effect of over 65% in size; also: potency is read from the fitted curve at half-maximal effect;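 as to activity change, negative = inhibition: plate controls were DMSO vehicle for no effect and 0.29 µM artemisinin for full effect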
# How it was run: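 SYBR Green DNA fluorescence (ex 485, em 535 nm) after overnight lysis quantifies parasite growth; compound exposure lasted 72 h at 37 C on infected red cells at 2.5% hematocrit, 0.3% parasitemia (final). Artemisinin 0.29 uM and vehicle wells define normalization.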
# [7] = qHTS Assay for Modulators of Human Peripheral Myelin Protein 22 (PMP22) Expression/Activity (AID 1967; active = well fitted curve in the direction sought with a large enough effect in the signal ratio; the % refers to the signal ratio;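 also: 0% = untreated cells and 100% end not stated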)
# How it was run: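 Readout is the corrected green/red luminescence ratio after 24 h compound exposure, normalised to untreated cells (0%). Engineered MSC80 mouse Schwann cells express green luciferase from the mouse Pmp22 promoter and red luciferase from EF-alpha as internal control.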
# [8] = target: RecQ-like DNA helicase BLM (Homo sapiens) (UniProt P54132); test: qHTS Validation Assay for Inhibitors of Bloom's syndrome helicase (BLM) (AID 2364);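 also: plate controls were DMSO vehicle for no effect and enzyme-free control for full effect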
# How it was run: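 BLM 50 nM in 25 mM Tris-HCl pH 8.0, 5 mM NaCl, 2 mM MgCl2, 1 mM DTT, 0.01% Tween-20, 2.5 ug/ml poly(dI-dC); 15 min cpd preinc, RT. Start: 200 nM forked DNA + 2 mM ATP (final). TAMRA read, 2 reads 2 h apart.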
# [9] = qHTS for differential inhibitors of proliferation of Plasmodium falciparum line 7G8 (AID 1815);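 also: potency is read from the fitted curve at half-maximal effect; parasite growth measured after three days of incubation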
# Chain of Phospholipid hydroperoxide glutathione peroxidase GPX4 (Homo sapiens) (P36969 whole entry, looked up): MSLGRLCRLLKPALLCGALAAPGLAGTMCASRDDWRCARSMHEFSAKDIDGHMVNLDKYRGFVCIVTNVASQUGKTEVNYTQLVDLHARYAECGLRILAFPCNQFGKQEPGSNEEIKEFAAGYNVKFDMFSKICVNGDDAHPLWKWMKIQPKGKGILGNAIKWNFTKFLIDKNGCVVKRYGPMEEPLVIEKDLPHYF
# Chain of RecQ-like DNA helicase BLM (Homo sapiens) (P54132 whole entry, looked up): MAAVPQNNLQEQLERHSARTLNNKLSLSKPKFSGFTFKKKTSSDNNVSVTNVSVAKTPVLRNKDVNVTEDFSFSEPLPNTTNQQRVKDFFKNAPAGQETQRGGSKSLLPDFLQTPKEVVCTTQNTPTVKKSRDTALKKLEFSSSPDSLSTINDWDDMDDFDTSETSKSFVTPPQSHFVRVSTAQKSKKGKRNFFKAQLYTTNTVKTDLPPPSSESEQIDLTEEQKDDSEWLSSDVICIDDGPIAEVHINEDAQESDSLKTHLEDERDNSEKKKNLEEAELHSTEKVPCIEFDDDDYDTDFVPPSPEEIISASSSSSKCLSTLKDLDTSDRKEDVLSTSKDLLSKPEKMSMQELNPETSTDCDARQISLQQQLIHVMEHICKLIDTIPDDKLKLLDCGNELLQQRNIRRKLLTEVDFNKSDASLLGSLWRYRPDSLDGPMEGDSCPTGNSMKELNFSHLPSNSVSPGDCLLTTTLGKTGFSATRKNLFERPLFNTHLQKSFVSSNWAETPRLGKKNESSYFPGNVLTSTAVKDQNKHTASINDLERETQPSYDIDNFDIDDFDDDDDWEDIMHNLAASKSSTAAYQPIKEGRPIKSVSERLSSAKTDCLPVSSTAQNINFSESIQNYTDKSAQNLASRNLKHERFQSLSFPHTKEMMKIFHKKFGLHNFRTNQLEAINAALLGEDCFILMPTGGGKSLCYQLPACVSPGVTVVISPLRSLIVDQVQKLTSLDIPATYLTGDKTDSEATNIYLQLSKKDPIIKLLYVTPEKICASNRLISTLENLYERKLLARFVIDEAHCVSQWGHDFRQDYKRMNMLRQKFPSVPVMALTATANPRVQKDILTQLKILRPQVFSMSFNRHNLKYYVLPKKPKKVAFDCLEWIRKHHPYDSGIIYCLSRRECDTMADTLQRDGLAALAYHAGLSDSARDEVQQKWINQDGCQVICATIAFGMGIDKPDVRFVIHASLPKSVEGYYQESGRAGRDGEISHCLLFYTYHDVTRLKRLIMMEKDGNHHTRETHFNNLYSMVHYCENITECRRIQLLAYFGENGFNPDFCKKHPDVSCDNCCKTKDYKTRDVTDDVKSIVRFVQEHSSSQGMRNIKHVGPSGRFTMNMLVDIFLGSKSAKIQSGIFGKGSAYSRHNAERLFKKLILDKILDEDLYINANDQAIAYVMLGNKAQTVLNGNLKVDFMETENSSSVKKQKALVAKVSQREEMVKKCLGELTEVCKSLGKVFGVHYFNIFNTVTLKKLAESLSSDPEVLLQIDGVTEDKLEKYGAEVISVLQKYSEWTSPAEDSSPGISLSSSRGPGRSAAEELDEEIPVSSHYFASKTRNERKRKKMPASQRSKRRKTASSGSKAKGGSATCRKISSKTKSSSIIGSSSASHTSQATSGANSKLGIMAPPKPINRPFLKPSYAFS
structure (smiles),measurement,setting,value
Cn1c(/C=C/CO)c(CO)c2c1C(=O)C=C(N1CC1)C2=O,Potency,[1],inactive
same,Potency,[2],inactive
same,Potency,[3],inactive
CC(=O)O[C@@]12CO[C@@H]1C[C@H](O)[C@@]1(C)C(=O)[C@H](O)C3=C(C)[C@@H](O)C[C@@](O)([C@@H](OC(=O)c4ccccc4)[C@H]21)C3(C)C,Potency,[2],inactive
C=C[C@H]1CN2CCC1C[C@@H]2[C@@H](O)c1ccnc2ccccc12 (some centres not stated),"activity change, negative = inhibition",[1],-29.6%
same,Potency,[2],inactive
COc1cc2cc(c1Cl)N(C)C(=O)C[C@H](OC(=O)C(C)C)[C@]1(C)O[C@@H]1[C@H](C)[C@@H]1C[C@@](O)(NC(=O)O1)[C@H](OC)/C=C/C=C(\C)C2,"activity change, negative = inhibition",[1],-80.9%
same,Potency,[2],inactive
CC(N[C@H]1C[C@@H]1c1ccccc1)c1ccc2c(c1)OCCO2 (some centres not stated),"activity change, negative = inhibition",[1],-4.37%
same,Potency,[2],inactive
O=C(CBr)N1CC([N+](=O)[O-])([N+](=O)[O-])C1,"activity change, negative = inhibition",[1],-11.3% [at 114 µM]
O=C(O)CNC(=O)C1C(=O)N(C2CCCCC2)C(=O)N(C2CCCCC2)C1=O,"activity change, negative = inhibition",[1],-12.5%
same,Potency,[2],inactive
CC(C)[C@]12O[C@H]1[C@@H]1O[C@@]13[C@@]1(C)CCC4=C(COC4=O)[C@@H]1C[C@@H]1O[C@@]13C2=O,"activity change, negative = inhibition",[1],-93.1%
same,Potency,[2],0.0372 µM (active)
same,Potency,[3],inactive
same,Potency,[4]; HiBiT,0.0497 µM (active)
same,"activity change, negative = inhibition",[4]; Viability,4.52% (inactive)
COC(=O)[C@]12CCC(C)(C)C[C@H]1[C@H]1C(=O)C=C3[C@@]4(C)C=C(C#N)C(=O)C(C)(C)[C@@H]4CC[C@@]3(C)[C@]1(C)CC2,Potency,[1],1 µM (active)
same,Potency,[4]; HiBiT,1.57 µM (active)
C[C@]12COC(=O)C[C@@H]1CC[C@@H]1[C@@H]2CC[C@@]2(C)[C@H]1CC[C@]2(C)O,"activity change, negative = inhibition",[1],-8.16%
COC[C@H]1OC(=O)c2coc3c2[C@@]1(C)C1=C(C3=O)[C@@H]2CC[C@H](O)[C@@]2(C)C[C@H]1OC(C)=O,Potency,[2],13.2 µM (active)
CCCCCCC(C)(C)c1cc(O)c2c(c1)OC(C)(C)C1CC=C(CO)C[C@H]21 (some centres not stated),"activity change, negative = inhibition",[1],-8.86%
same,Potency,[2],inactive
same,Potency,[4]; Viability,35.2 µM (active)
CO[C@H]1CCC(O[C@H]2C[C@H]([C@]3(C)CC[C@]4(C[C@H](O)[C@@H](C)[C@@H]([C@@H](C)/C=C(\C)C(=O)[C@H](C)C[C@H](C)C(=O)O)O4)O3)O[C@]3(O[C@@H]([C@H]4O[C@@](O)(CO)[C@H](C)C[C@@H]4C)C[C@@H]3C)[C@@H]2C)O[C@@H]1C (some centres not stated),Potency,[2],0.209 µM (active)
same,Potency,[4]; HiBiT,12.5 µM (active)
same,Potency,[4]; Viability,14 µM (active)
Cn1c(COP(=O)(NCCBr)NCCBr)cnc1[N+](=O)[O-],"activity change, negative = inhibition",[1],-15%
N#CC(O[C@@H]1O[C@H](CO[C@@H]2O[C@H](CO)[C@@H](O)[C@H](O)[C@H]2O)[C@@H](O)[C@H](O)[C@H]1O)c1ccccc1 (some centres not stated),Potency,[2],inactive
same,Potency,[3],inactive
C[C@@H](C1CC[C@@]2(O)C3=CC(=O)[C@@H]4C[C@@H](O)[C@@H](O)C[C@]4(C)[C@H]3CC[C@]12C)[C@H](O)CCC(C)(C)O (some centres not stated),"activity change, negative = inhibition",[1],-30.2%
same,Potency,[2],inactive
Cc1[nH]ncc1-c1cc2nc([C@@H]3CC4CCN3CC4)[nH]c(=O)c2s1,Potency,[2],2.35 µM (active)
same,Potency,[4]; HiBiT,4.43 µM (active)
same,"activity change, negative = inhibition",[4]; Viability,15.9% (inactive)
C=C(C)[C@@H]1CCC(C)=C[C@H]1c1c(O)cc(CCCCC)cc1O,Potency,[2],18.6 µM (active)
same,Potency,[3],17.8 µM (active)
same,"activity change, negative = inhibition",[4]; Viability,5.14% (inactive)
CC12CCC3C(CCC4=C(O)C(=O)CCC43C)C1CCC2=O (configuration not stated),Potency,[5],inactive
same,Potency,[6],inactive
same,outcome,[7],inactive
same,outcome,[8],inactive
CCCN(CCC)[C@@H]1CCc2c(F)ccc(O)c2C1,Potency,[9],1.12 µM (active)
same,Potency,[5],0.355 µM (active)
same,Potency,[6],1.41 µM (active)
same,outcome,[8],inactive
